Only some compounds are listed: those with a hit (about 9.3% of all), similar ones and a draw of the others.
ELG1 genotoxic: induces genotoxicity in HEK293T cells with luciferase-tagged ELG1. Potency, µM (doses to about 46 µM), for inactives: at the top dose activity change, positive = activation, hits mostly activators. actives 1.3% (n = 330,000). HEK293T ELG1-luciferase reporter, luminescence, 16 h; further: % of control where 0% means no effect; nearly all actives have a fitted effect of over 60% in size
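HEK293T cells expressing luciferase-tagged ELG1 were exposed to compound or DMSO vehicle for 16 hr at 37 °C and 5% CO2. Luciferase activity was then measured with ONE-Glo after 30 min at room temperature.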
FLuc counter: firefly luciferase modulation, counter-screen for miR-21 project; P08659; purified FLuc, Km substrates, luminescence inhibition; Potency, µM (series often up to 57.5 µM), for inactives: top-dose activity change, negative = inhibition, most hits filed as inhibitors; actives 6.9% (n = 360,000); AID 588342;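 further: plate controls were vehicle for no effect and reference inhibitor for full effect; nearly all actives have a fitted effect of over 55% in size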
Target sequence (P08659 whole entry, looked up): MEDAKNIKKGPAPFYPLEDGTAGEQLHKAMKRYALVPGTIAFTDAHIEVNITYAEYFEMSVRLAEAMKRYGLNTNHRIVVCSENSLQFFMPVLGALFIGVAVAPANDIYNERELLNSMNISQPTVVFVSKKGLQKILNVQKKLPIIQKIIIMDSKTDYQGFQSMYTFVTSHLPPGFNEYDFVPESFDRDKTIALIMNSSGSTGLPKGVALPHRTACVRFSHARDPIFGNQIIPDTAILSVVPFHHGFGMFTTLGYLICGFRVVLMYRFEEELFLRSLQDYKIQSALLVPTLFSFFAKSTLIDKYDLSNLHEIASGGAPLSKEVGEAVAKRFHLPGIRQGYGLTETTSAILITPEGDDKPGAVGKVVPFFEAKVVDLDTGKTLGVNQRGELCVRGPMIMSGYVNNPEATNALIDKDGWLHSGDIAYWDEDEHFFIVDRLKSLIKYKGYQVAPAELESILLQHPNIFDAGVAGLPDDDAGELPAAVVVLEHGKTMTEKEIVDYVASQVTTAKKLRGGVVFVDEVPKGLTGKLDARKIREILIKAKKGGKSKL
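Biochemical qHTS of compounds, final roughly 60 µM downward over six points, against 10 nM purified firefly luciferase using Km concentrations of substrates (10 uM D-luciferin, 10 uM ATP) in Tris acetate pH 7.5 buffer; luminescence output.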
Rab9 prom act: activates the Rab9 promoter | actives 2.8% (n = 320,000) | Huh7 Rab9 promoter-luciferase reporter, luminescence, 24 h | AID 485297 | Potency, µM (top dose mostly 9.22 µM), for the others: top-dose activation, negative = inhibition, usual class: activators; further: % of control where 0% means no effect; nearly all actives have a fitted effect of over 60% in size
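Promoter activation is measured as luciferase luminescence in Huh7 cells stably transfected with a Rab9 promoter–luciferase construct, following 24 h compound exposure at 37 °C and 10 min reagent incubation at ambient temperature.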
SMN2 splice up: SMN2 splice variant enhancement; HEK293 SMN2-luciferase splicing reporter, luminescence, 30-36 h; Potency, µM (series often up to 46.1 µM), inactives show at the highest dose activity change, positive = activation, hits mostly activators; actives 2.8% (n = 210,000); AID 1458; further: % of control where 0% means no effect; nearly all actives have a fitted effect of over 55% in size
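HEK293 cells carry an SMN2 minigene-luciferase reporter in which exon 7 inclusion puts luciferase in frame. Cells were seeded at 2000 cells/well, attached for 10-12 hours, then exposed to compounds for 30-36 hours at 37C before ONE-Glo luminescence.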
ELG1 repair inh: inhibitors of ELG1-dependent DNA repair in HEK293T cells | HEK293T ELG1-luciferase reporter, luminescence, 16 h; DNA damage induced by 5-fluorouridine | Potency, µM (doses to about 46.1 µM), for the others: at the top dose activity change, negative = inhibition, hits mostly inhibitors | actives 2.3% (n = 330,000) | AID 504467; further: on the % scale 0 is the no-effect control and ±100 the full control effect; nearly all actives have a fitted effect of over 55% in size
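Step one: seed 2,000 cells per well. Step two: pin-transfer compound or DMSO alongside 5-fluorouridine. Step three: incubate 16 hr, 37 °C, 5% CO2. Step four: add ONE-Glo, wait 30 min, read luminescence.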
NPC1 prom act: NPC1 promoter activation; Huh7 NPC1 promoter luciferase reporter, 24 h; Potency, µM (series often up to 9.22 µM), inactives show at the top dose activation, usual class: activators; actives 2.4% (n = 320,000); further: % of control where 0% means no effect; nearly all actives have a fitted effect of over 60% in size
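Cells: Huh7 expressing luciferase under the NPC1 promoter, 1500/well. Seeded 2 h, compound added, incubated 24 h at 37 °C. Luciferase reagent, 10 min ambient, then luminescence.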
Numbers without * were called inactive; ? = inconclusive; . = not tested or not shown; ! = not confirmed by another sample; [ ] = another dose, or the depositor's remark. The call rests on the fitted dose curve; in most records, active means well fitted curve in the direction sought with a large enough effect; inconclusive means small, poorly fitted or top-dose-only effect, or another doubt; inactive means no such curve, though single readings can be large; an effect the other way counts as inactive or inconclusive. Potency means the concentration at half of the fitted maximal effect.

SMILES | ELG1 genotoxic | FLuc counter | Rab9 prom act | SMN2 splice up | ELG1 repair inh | NPC1 prom act
O=C(c1ccc(-c2ccc(Cl)cc2Cl)o1)N1CCOCC1 | ? | 8.49µM* | 3.16µM* | 22.4µM* | ? | 3.16µM*
Cc1cc(C)nc(SCC(=O)NCc2ccco2)n1 | -1.0% | -7.3% | 0.0% | -4.5% | 3.7% | 0.4%
Cc1ccc(-c2nnc(-c3ccccc3)c(N3CCOCC3)n2)cc1 | -2.7% | -4.1% | 1.2% | -16.1% | ? | -0.7%
CCNC(=O)/C(C#N)=C/c1c(N(Cc2ccccc2)Cc2ccccc2)nc2ccccn2c1=O | -6.1% | 3.4% | -4.1% | -13.1% | 11.6µM* | -2.3%
CCOC(=O)c1ccc(NC(=O)Cn2cc(C(=O)c3ccc(CC)cc3)c(=O)c3ccc(C)nc32)cc1 | . | -1.2% | . | . | . | .
CC(C)c1nc(N2CCN(C(=O)c3ccco3)CC2)c2c3c(sc2n1)CCCC3 | -6.5% | -1.1% | -7.9% | -32.7% | ? | 2.2%
Cc1ccc(C)c(CN2CCCN(Cc3ccccc3C)S2(=O)=O)c1 | . | 1.0% | . | . | . | .
CCOCc1nnc(NC(=O)c2c(OC)cccc2OC)s1 | 1.2% | 9.7% | 1.8% | -1.5% | 8.8% | -1.4%
Cc1ccc(C(=O)CSc2cc(C)nc(SCC(=O)c3ccccc3)n2)cc1 | -21.6% | 3.2% | -1.3% | . | ? | -2.5%
COc1ccc2ccccc2c1/C=C\C(=O)c1ccccc1 | . | . | . | -19.3%[9.22 µM] | . | .
Cc1ccc(-c2nc3ccccc3o2)cc1NC(=O)c1ccc2c(c1)OCO2 | 7.31µM* | ? | -3.6% | . | ? | ?
COc1cccc(-c2csc(N3CCC(C(N)=O)CC3)n2)c1 | . | 16.9µM* | . | . | . | .
CCOc1ccc(-c2nc(C)c(C(C)=O)n2O)cc1 | ? | 6.75µM* | ? | 12.6µM* | ? | 28.4%
Cc1ccccc1NS(=O)(=O)c1nnc(NC(=O)c2ccc(Cl)cc2)s1 | -0.2% | 2.39µM*! | -8.0% | . | 9.0% | -8.7%
COc1ccccc1N1C(=O)C2C(C(=O)c3ccccc3)=NN(c3ccc(Br)cc3)C2C1=O (configuration not stated) | -2.1% | 6.3% | 1.9% | . | -15.8% | 1.6%
COc1cc(NC(=O)c2cc3c(Cl)nc4ccccc4c3s2)cc(OC)c1OC | 1.3% | -5.8% | -8.6% | -17.0% | 6.51µM* | -12.4%
O=C(O)CCCc1ccc2c(c1)CCc1ccccc1-2 | 9.7% | 4.26µM* | -0.7% | . | ? | -1.0%
O=C(O)c1cc2c(cc1NC(=O)c1ccccc1OC(F)F)OCCCO2 | 4.0% | ? | -0.1% | . | ? | -0.1%
Cc1ccc(N2Cc3ccccc3C2=S)cc1 | -9.5% | 4.78µM* | 2.51µM* | 11.2µM* | ? | 2.82µM*
O=C(Nc1cccc(F)c1)c1ccco1 | 11.5% | -16.0% | 24.6% | . | ? | 14.7%
CS(=O)(=O)c1ccc2nc(NC(=O)c3cccc(NS(=O)(=O)c4ccc(F)c(F)c4)c3)sc2c1 | -2.2% | 23.9µM* | 1.4% | -0.5% | ? | 12.5%
Cc1cccc(Nc2nc3ccccc3s2)c1C | 6.51µM* | 2.39µM* | 2.51µM* | 10µM* | ? | 3.16µM*
O=C(Nc1ccccc1)NN(C(=O)CCl)c1ccccc1 | -24.4% | -3.0% | -22.9% | . | 23.1µM* | -26.3%
COc1ccccc1/C=C\C(=O)NCC(=O)N/N=C/c1cccc(OC)c1O | ? | -4.0% | -8.5% | . | -6.0% | -24.4%
COc1cc(C(=O)Nc2ccc(S(=O)(=O)NC(C)C)cc2)cc(OC)c1OC | 5.4% | -1.2% | 0.7% | 17.0% | 15.0% | -1.1%
SMILES | ELG1 genotoxic | FLuc counter | Rab9 prom act | SMN2 splice up | ELG1 repair inh | NPC1 prom act
CNC(=S)NCCc1ccccc1 | 2.6% | -2.1% | 1.2% | . | ? | -2.0%
Cc1ccc(NC(=O)CCc2c(C)nn(-c3ccc(N4CCCCC4)nn3)c2C)cc1C | 11.8%[9.26 µM] | 12µM* | ? | . | ? | ?
CC(C)(C)c1csc(NNC(=O)c2ccc(Br)cc2)n1 | 9.1% | ? | 7.5% | -61.5% | -16.3% | 14.4%
COc1ccc(/C=N/NC(=O)c2ccoc2C)cc1O | ? | ? | 24.2% | ? | ? | 11.6%
CCCCCc1nn2cc(-c3ccccc3)nc2s1 | . | 0.426µM* | . | 7.08µM* | . | .
CN(Cc1ccccc1)S(=O)(=O)c1ccc(OCC(=O)Nc2cccc([N+](=O)[O-])c2)cc1 | -3.0% | 3.1% | -6.6% | . | 0.7% | -2.4%
O=C(/C=C/c1cn(-c2ccccc2)nc1-c1cccnc1)c1ccco1 | -13.9% | 9.53µM* | -7.9% | -37.0% | 0.0% | -5.3%
COc1cc(/C=N/NC(=O)c2ccccn2)ccc1OC(=O)c1ccc(Br)cc1 | ? | -7.6% | 24.2% | . | ? | ?
CCn1c(C)cc(C(=O)CSc2nnnn2C2CCCC2)c1C | ? | 1.9µM* | 0.708µM* | . | ? | 0.708µM*
CCN1CCN(c2cc(C)c3cc(NC(=O)c4ccncc4)ccc3n2)CC1 | -7.0% | -2.2% | 1.3% | -12.4% | ? | -0.1%
COc1ccc(/C=C/c2c(-c3ccc(OC)cc3)oc(=O)c3cc(OC)c(OC)cc23)cc1 | 0.3% | . | . | . | 5.8µM* | .
O=C(Nc1ccc(N2CCCC2)cc1)c1ccc(Br)cc1 | 10.4% | ? | 24.0% | . | ? | 18.4%
CCOc1ccc(C)cc1S(=O)(=O)n1ccnc1 | 11.1% | 5.4% | 0.0% | ? | 13.7% | -3.6%
COc1ccc(O)c(/C=C(\C#N)C(=O)Nc2ccccn2)c1 | 17.0% | 2.39µM* | -1.9% | . | 6.0% | -1.8%
O=c1[nH]c2ccccc2nc1-c1ccc(Cl)cc1 | ? | ? | 2.82µM* | . | ? | ?
CC(=O)N1CCN(c2ccc(NCc3ccc(C)cc3)cc2)CC1 | 0.3% | 3.2% | -1.3% | -39.9% | ? | -1.2%

From PubChem
